From PubChem
Six1-Eya2 blk – Six1/Eya2 interaction inhibition | Q15475+O00167 | 360,000 tested, 0.56% active | AID 651725 | AlphaScreen GST-Six1/His-Eya2 binding, biochemical; active compounds read low | activity change, % (test concentration not listed); in the data active means activity change below about -65%; inconclusive means mostly about -30% to -63%; further: on the % scale 0 is the no-effect control and ±100 the full control effect
Target sequence (O00167 whole entry, looked up): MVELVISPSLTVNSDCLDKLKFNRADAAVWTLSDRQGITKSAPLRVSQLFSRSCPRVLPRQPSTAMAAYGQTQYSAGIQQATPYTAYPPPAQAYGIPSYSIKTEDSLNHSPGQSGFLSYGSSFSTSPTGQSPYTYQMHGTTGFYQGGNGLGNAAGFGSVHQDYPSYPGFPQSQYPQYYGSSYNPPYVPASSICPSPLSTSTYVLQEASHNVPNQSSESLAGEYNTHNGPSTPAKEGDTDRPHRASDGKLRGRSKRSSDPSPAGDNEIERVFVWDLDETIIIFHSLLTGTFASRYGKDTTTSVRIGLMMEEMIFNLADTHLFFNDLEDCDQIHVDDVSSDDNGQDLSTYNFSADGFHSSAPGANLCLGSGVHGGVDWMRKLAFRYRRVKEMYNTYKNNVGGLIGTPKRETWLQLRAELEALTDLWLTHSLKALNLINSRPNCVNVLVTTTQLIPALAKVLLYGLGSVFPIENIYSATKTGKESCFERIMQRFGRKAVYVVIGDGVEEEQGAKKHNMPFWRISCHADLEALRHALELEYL
Target sequence (Q15475 whole entry, looked up): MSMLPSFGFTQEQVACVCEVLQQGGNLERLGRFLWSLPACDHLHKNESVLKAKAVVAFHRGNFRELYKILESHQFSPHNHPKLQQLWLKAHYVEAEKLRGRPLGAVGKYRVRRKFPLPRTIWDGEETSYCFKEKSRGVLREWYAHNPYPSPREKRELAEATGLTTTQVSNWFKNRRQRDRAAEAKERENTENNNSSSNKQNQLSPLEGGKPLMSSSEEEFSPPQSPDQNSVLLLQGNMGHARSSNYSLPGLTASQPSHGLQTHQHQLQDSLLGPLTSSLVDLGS
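Compounds are tested against tagged Six1 and Eya2 proteins bridged by glutathione donor and nickel acceptor beads; after a one-hour incubation at 37 °C without light, AlphaScreen emission is recorded.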
CtBP-E1A inh – blocks the CtBP interaction with E1A; AlphaScreen GST-E1A/His-CtBP binding, 1536-well; active compounds read low; activity change, % (test concentration not listed); 340,000 tested, 0.49% active; AID 651724; in the data active means activity change below about -65%; inconclusive means mostly about -30% to -63%; further: on the % scale 0 is the no-effect control and ±100 the full control effect
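In 5 uL wells, 23 nL compound meets equimolar GST-E1A and His-CtBP (5X stock 125 nM each) for 2 h, 37 °C. Beads (5X, 50 ug/mL) then 1 h, 37 °C, dark.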
G9a inh – G9a (human) methyltransferase inhibition | Q96KQ7 | G9a H3K9 monomethylation, AlphaScreen, 2 h | Potency, µM (highest dose often 102 µM), inactives show at the top dose activity, negative = inhibition, most hits filed as inhibitors | 350,000 tested, 8.8% active | AID 504332; further: potency means the concentration at half of the fitted maximal effect; on the % scale 0 is the no-effect control and ±100 the full control effect; nearly all actives have a fitted effect of over 75% in size
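Signal arises when biotinylated H3K9 peptide, once monomethylated, bridges streptavidin donor and antibody-captured acceptor beads. Enzyme at 20 nM was preincubated 15 min with test compounds; peptide 500 nM and SAM 20 uM then reacted for 2 h.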
HP1b chromo inh – blocks HP1-beta chromodomain binding to methylated histone tails; AlphaScreen HP1-beta / biotin-H3K9me3 peptide binding; Potency, µM (highest dose often 114 µM), for the others: top-dose activity change, negative = inhibition, hits mostly inhibitors; 390,000 tested, 0.56% active; further: potency means the concentration at half of the fitted maximal effect; nearly all actives have a fitted effect of over 70% in size
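Compound inhibition of the preformed complex between 50 nM HP1-beta and 50 nM biotinylated H3K9me3 peptide was read by AlphaScreen. Buffer was PBS pH 7.4 with 0.01% Tween-20. Incubations ran 30 min at room temperature, with 10 ug/mL donor/acceptor beads.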
BAZ2B block – BAZ2B (human) inhibition; Q9UIF8; AlphaScreen BAZ2B-H3K14Ac peptide displacement; Potency, µM (doses to about 114 µM), inactives show at the top dose activity change, negative = inhibition, most hits filed as inhibitors; 360,000 tested, 4.4% active; AID 504333; further: potency means the concentration at half of the fitted maximal effect; on the % scale 0 is the no-effect control and ±100 the full control effect; nearly all actives have a fitted effect of over 60% in size
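BAZ2B (50 nM) with biotin-H3(5-23)K14Ac peptide (50 nM) in PBS pH 7.4, 0.01% Tween-20, preformed 30 min, then compound 30 min at room temperature; top concentration 110uM. AlphaScreen streptavidin donor/nickel chelate acceptor beads (10 ug/mL final), 20 min dark, signal read.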
JMJD2A Tudor inh – JMJD2A Tudor domain (human) inhibition. 390,000 tested, 4.4% active. Potency, µM (titrated, usually from 114 µM), inactives show at the highest dose activity change, negative = inhibition, most hits filed as inhibitors. AID 504339. AlphaScreen JMJD2A-Tudor / H3K4me3 peptide binding; further: potency means the concentration at half of the fitted maximal effect; on the % scale 0 is the no-effect control and ±100 the full control effect; nearly all actives have a fitted effect of over 50% in size
Starred values were filed as active, the others as inactive; ? = inconclusive; / = no result given; [ ] = dose if it differs, or a comment. The list is not random: actives were taken first. Their share in the collection is about 10%. Unless noted, the call rests on the fitted dose curve; in most records, active means well fitted inhibition curve with a large enough effect; inconclusive means small, poorly fitted or top-dose-only effect; inactive means no such curve, though single readings can be large or run the other way.

SMILES | Six1-Eya2 blk | CtBP-E1A inh | G9a inh | HP1b chromo inh | BAZ2B block | JMJD2A Tudor inh
CCOc1ccccc1CNC(=O)CCCn1c(=O)c2cccn2c2ccc(F)cc21 | / | / | -4%[59 µM] | 22% | 0% | -6%
CNC(=S)N(CCc1c(C)[nH]c2ccc(C)cc12)Cc1ccco1 | -14 | -12 | 45µM* | -19% | 50µM* | ?
O=C(C=Cc1ccccc1)c1cc(Br)ccc1O | 30 | 0 | / | 23% | / | 20%
Cc1ccc(C(OCC(O)CN2CCCCC2CO)c2ccccc2)cc1 (centres undefined) | 3 | 10 | 8%[12.7 µM] | 22% | 50µM* | 45µM*
O=C1CSC(=S)N1N=Cc1c[nH]c2ccc(Br)cc12 | ? | -8 | / | / | / | /
CCN(CC)CCOC(=O)c1ccc(N/C=C(/C#N)c2nc(-c3cccc(OC)c3)cs2)cc1 | -2 | -8 | 28µM* | 11% | ? | -11%
COc1cc(NC(=S)NCCc2c[nH]c3ccccc23)c(OC)cc1Cl | ? | -25 | 45µM* | ? | ? | ?
COc1ccc(CN(Cc2ccco2)c2cnc(S(C)(=O)=O)nc2C(=O)Nc2ccc(F)cc2)cc1 | / | / | ? | 20% | -23% | -28%
Cc1cc(/C=C(\C#N)C(=O)O)c(C)n1-c1ccc(Br)cc1 | -2 | 0 | 71µM* | -19% | ? | -14%[11.4 µM]
CCCSc1cc(NCCOC(C)=O)c([N+](=O)[O-])c2nonc12 | 2 | 4 | -28% | 12%[57 µM] | -20% | -18%
O=C(O)c1cc2nc(-c3cccs3)cc(C(F)(F)F)n2n1 | ? | -13 | 71µM* | 20% | 50µM* | -34%
CCCNC(=O)CN1CCN(c2cc3ccccc3c(Cl)n2)CC1 | 8 | 10 | ? | 48% | -2% | -16%
O=C(c1cccc(C(F)(F)F)c1)C1CCCN(Cc2cccn2-c2ccccn2)C1 (centres undefined) | -6 | -3 | 16%[12.7 µM] | 13% | ? | -31%
COc1ccc(NC(=O)CN2C(=O)c3ccccc3S2(=O)=O)cc1S(=O)(=O)N1CCOCC1 | 5 | -1 | 50µM* | 17% | 8% | -12%
CC1(C(=O)Nc2ccc3ccccc3c2)CCC(=O)N1CCCn1ccnc1 (centres undefined) | 0 | -2 | / | / | / | /
CCC(=O)NC1=C(Nc2ccc(N)cc2)C(=O)c2ccccc2C1=O | ? | ? | 50µM* | ? | ? | -23%
Cc1ccccc1CSc1nn2c(=O)c(C)nnc2s1 | 10 | -2 | 17% | 5% | / | -13%
CCc1ccc(C(=O)CC2(O)C(=O)N(CCc3ccccc3)c3ccc(Cl)cc32)cc1 (centres undefined) | / | / | -2%[59 µM] | 15% | -4% | -16%
CCc1ccc(NC(=O)c2ccc3c(c2)C(=O)N(Cc2ccco2)C3=O)cc1 | -10 | -1 | 50µM* | 20% | ? | ?
Cc1ccc(C=C2C(=O)c3ccccc3C2=O)s1 | -2 | 4 | ? | ? | 16µM* | ?
CC(C)C(=O)Nc1nc2c(c(=O)[nH]1)CCCC2 | 0 | -3 | -5% | 10%[57 µM] | -1% | -11%
CCOC(=O)c1c(N)sc(N)c1C(=O)OCC | -8 | -5 | 3.2µM* | 8.9µM* | 50µM* | ?
NS(=O)(=O)c1ccc(NC(=S)NCc2ccc(F)cc2)cc1 | -4 | 7 | ? | -17% | -37% | -13%
CC(CN1CCN(Cc2ccccc2)CC1)OC(=O)c1ccco1 (centres undefined) | 11 | -8 | ? | 26% | -38% | -15%
COc1ccc(CC(=O)NCc2ccc(Cl)cc2)cc1S(=O)(=O)N1CCOCC1 | 2 | 1 | ? | 46% | 11% | -9%
SMILES | Six1-Eya2 blk | CtBP-E1A inh | G9a inh | HP1b chromo inh | BAZ2B block | JMJD2A Tudor inh
Cc1ccc2onc(CNC(=O)NCc3ccccc3)c2c1 | / | / | 7%[59 µM] | -4% | -16% | -14%
COc1ccc(NS(=O)(=O)c2cc(N/C(=N\S(=O)(=O)c3ccccc3)c3ccc(F)cc3)ccc2Cl)cc1 | -3 | -12 | 3%[59 µM] | -4% | -30% | -28%
COc1ccc(/C(C)=N/Nc2ccc(C(=O)O)cc2)cc1OC | -17 | -4 | ? | 46% | -1% | -10%
CCOC(=O)COc1ccc2ccccc2c1/C=C/[N+](=O)[O-] | -3 | 9 | 18µM* | 7% | -31% | -14%
CCOc1cc(/C=N/Nc2cccc(C(=O)O)c2)ccc1OCC(=O)N1CCCCC1 | 4 | 4 | 32µM* | -11% | ? | -20%
O=C1/C(=C/c2ccccn2)SC(=S)N1CCc1ccccc1 | -15 | / | ? | 12% | -23% | -17%
Cc1oc2c(c1C(=O)c1ccccc1)C(=O)C(=O)c1ccccc1-2 | ? | ? | ? | -29% | 45µM* | ?
O=c1cc(C(Cl)(Cl)Cl)oc2c1ccc1ccccc12 | 4 | -10 | 2%[12.7 µM] | 9% | 1% | -19%
CCCN1CCC(=O)N([C@H](COc2ccccc2)c2ccccc2)CC1 | -4 | 0 | 40µM* | 23% | ? | -12%
Cc1ccc(/C=C/C(=O)Nc2cccc(S(=O)(=O)N3CCOCC3)c2)o1 | -6 | 0 | 8.9µM* | 50µM* | -32% | -28%
N#Cc1ccncc1S(=O)c1ccc(Cl)cc1 (centres undefined) | 13 | 4 | -1% | 31% | -16% | 7%
Cc1ccc(NC(=O)CN(C)C(=O)COC(=O)[C@@H](NC(=O)c2ccccc2F)C(C)C)cc1 | 4 | 11 | / | 28% | / | -1%
Nc1ccc(S(=O)(=O)Nc2nccc(/C=C/c3ccc([N+](=O)[O-])cc3)n2)cc1 | -16 | -29 | 3% | -29% | -12% | -6%
CCc1ccc(CNC(=O)CCCN2C(=O)c3cccnc3Oc3ccc(Cl)cc32)cc1 | / | / | 6%[59 µM] | 29% | -1% | -13%
COc1ccc(/C=C/C(=O)c2ccc3ccccc3c2O)cc1CN1CCOCC1 | -15 | -6 | 6.3µM* | ? | 14µM* | ?
Cc1cc(NC(=O)c2ccc(F)cc2)n(-c2ccccn2)n1 | -15 | -16 | 24% | 64% | 41% | -10%
COc1ccc(NC(=O)c2ccco2)cc1NC(=O)c1cc(Cl)ccc1OC | / | / | -2%[59 µM] | 20% | 1% | -35%
